High-throughput results: PubChem BioAssay, National Center for Advancing Translational Sciences (NCATS)
DT40 TDP1 CPT: DT40-hTDP1 cell growth loss with CPT. chicken DT40 Tdp1-/-;hTDP1 cells + 20 nM CPT, ATP luminescence, 48 h. Potency, µM (titrated, usually from 46.2 µM), inactives show top-dose activity change, negative = growth inhibition, hits mostly inhibitors. 420,000 compounds, 12% hits; also: potency is read from the fitted curve at half-maximal effect; nearly all actives have a fitted effect of over 55% in size
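Chicken DT40 Tdp1-/- cells stably complemented with human TDP1 were seeded at 400 cells/well in medium containing 20 nM camptothecin, exposed to pin-transferred compounds, and grown at 37 °C for at least 48 hr. Viability was read as ATP luminescence.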
IL1B secr inh: blocks inflammasome-driven IL-1 beta release; THP-1 LPS/ATP IL-1B secretion, AlphaLISA, 16 h; stronger effect = lower value; activity change, % at 57.5 µM; 360,000 compounds, 4.7% hits; in the data active = activity change below about -50%; inconclusive = mostly about -30% to -49%
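Secreted IL-1B measured by AlphaLISA bead assay after 16 h compound exposure of THP-1 cells; compounds (final up to 57.5 uM) added 1 h before LPS (250 ng/mL) and ATP (1.25 mM) stimulation; lower signal means less secretion.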
HT1080 IDH1KD tx: HT-1080 IDH1 knockdown cell toxicity (counter line); HT-1080 IDH1 knockdown viability, ATP luminescence, 48 h; Potency, µM (top dose mostly 46.1 µM), for the others: at the top dose activity, negative = toxicity, actives largely listed as cytotoxic; 360,000 compounds, 2% hits;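 also: potency is read from the fitted curve at half-maximal effect; 0% = DMSO wells and -100% = cell-free medium wells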
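IDH1KD HT-1080 cells, 750/well, RPMI + 5% FBS; compound pinned after 2 h settling; 48 h, 37 °C; CellTiter-Glo luminescence; % activity normalised to DMSO and no-cell wells; curves fitted, classed by r2 and efficacy.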
HT1080-NT tox: kills 2HG-producing HT-1080-NT fibrosarcoma cells. Potency, µM (titrated, usually from 46.1 µM), for inactives: at the top dose activity, negative = less viability, usual class: cytotoxic. 360,000 compounds, 1.6% hits. HT-1080-NT fibrosarcoma viability, CellTiter-Glo ATP luminescence, 48 h;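 also: NT is the 2HG producing partner of a matched IDH1 knockdown line; potency is read from the fitted curve at half-maximal effect; 0% = DMSO-treated cells and -100% = media-only wells without cells; nearly all actives have a fitted effect of over 55% in size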
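Luminescent CellTiter-Glo readout after 48 hours of compound exposure at 37 degrees C defined viability of HT-1080-NT cells. Activity was normalized to DMSO wells and cell-free media wells; concentration-response curves were fitted and assigned curve classes.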
DT40 TDP1 no CPT: qHTS for Inhibitors of human tyrosyl-DNA phosphodiesterase 1 (TDP1): qHTS in cells in absence of CPT; DT40 Tdp1-/- hTDP1 cells, no CPT, ATP luminescence, 48 h; Potency, µM (highest dose often 46.2 µM), without a hit: top-dose activity change, negative = growth inhibition, actives largely listed as inhibitors; 420,000 compounds, 15% hits; AID 686978, 2013; also: potency is read from the fitted curve at half-maximal effect; nearly all actives have a fitted effect of over 55% in size
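Stably hTDP1-transfected Tdp1-null chicken DT40 cells were treated with library compounds minus camptothecin and grown for at least 48 hr at 37 °C, after which cellular ATP was quantified by luminescence.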
ELG1 repair inh: ELG1-dependent DNA repair inhibition; HEK293T ELG1-luciferase reporter, luminescence, 16 h; DNA damage induced by 5-fluorouridine; Potency, µM (doses to about 46.1 µM), for inactives: at the top dose activity change, negative = inhibition, hits mostly inhibitors; 330,000 compounds, 2.3% hits; AID 504467; also: potency is read from the fitted curve at half-maximal effect; nearly all actives have a fitted effect of over 55% in size
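Quantitative HTS, concentration-response format. 2,000 cells/well co-treated with 5-fluorouridine and compound, 16 hr in 5% CO2 at 37 °C; ONE-Glo luminescence read after 30 min.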
* = called active by the depositor; ? = inconclusive; . = no result shown; [ ] = remark or other dose. An excerpt weighted towards active compounds, which were near 19% of everything screened. Unless noted, calls follow the shape of the dose curve; as a rule, active = well fitted curve in the direction sought with a large enough effect; inconclusive = small, poorly fitted or top-dose-only effect, or another doubt; inactive = no such curve, though single readings can be large; an effect the other way counts as inactive or inconclusive. Unless noted, % is scaled to controls: 0 for no effect and ±100 for the full control effect.

SMILES	DT40 TDP1 CPT	IL1B secr inh	HT1080 IDH1KD tx	HT1080-NT tox	DT40 TDP1 no CPT	ELG1 repair inh
CC(CC(=O)Nc1nccs1)c1ccccc1 (stereo not given)	3.1%	-14.3	-5.5%	4.1%	?	?
O=C1CSCc2nc3ccccc3n21	-3.4%	4.9	13.7%	8.8%	-17.4%	.
O=C(c1ccco1)N1CCN(c2ncnc3c(-c4ccc(Cl)cc4)nsc23)CC1	-2.1%	6.6	7.5%	20.2%	-28.5%	?
Cc1ccc(C(=O)Nc2ccc(Nc3ccccc3)cc2)cc1C	20.6µM*	-68.9*	?	-29.7%	20.6µM*	.
C=CC(=O)Nc1cccc(Oc2ccnc3[nH]ccc23)c1	?	0.0	-12.3%	0.8%	?	.
CC(C)(C)c1cc(NC(=O)Nc2ccccc2)no1	?	-53.8*	3.2%	7.5%	-24.1%	?
O=C(CNC1CC1)Nc1cc(C(F)(F)F)ccc1Cl	-0.9%	-26.9	-0.3%	0.0%	1.9%	4.9%
C=CCOC(=O)c1sc(NC(=O)c2ccc(OC)cc2)nc1C	11.5%	-1.7	1.84µM*	?	5.5%	?
COc1cccc(Cn2c(=O)cnc3cnc(OC)nc32)c1	6.0%	.	.	.	-15.4%	.
CCn1cc(C(=O)NCCC(C)C)c(=O)c2cc(F)c(N3CCN(C(=O)c4ccco4)CC3)cc21	16.4µM*	-14.6	-2.6%	-1.2%	18.4µM*	?
OCC1OC(n2cnc3c(SCc4ccccc4)ncnc32)C(O)C1O (stereo not given)	?	17.1	23.1µM*	7.31µM*	?	.
CC(=O)Nc1ccc(-c2nnc(SCc3ccccc3)n2C)cc1	-40.3%	.	.	.	-10.0%	.
N#CC1=C(N)NC(SCc2ccc(F)cc2)=C(C#N)C12CCCCC2	23.1µM*	-9.3	23.1µM*	20.6µM*	25.9µM*	?
N#Cc1c(NC(=O)CSc2ccccn2)oc(-c2ccccc2)c1-c1ccccc1	-15.6%	32.5	-6.6%	1.6%	-28.9%	-18.9%
Cc1nc(N2CCOCC2)c2c(C)c(C(=O)Nc3ccc(F)cc3F)sc2n1	-28.0%	-68.3*	-14.1%	-3.3%	?	?
O=c1[nH]c(Nc2ccccn2)cc2ccccc12	?	24.1	2.1%	6.6%	?	.
Cc1ccc(-n2ncc(C(=O)N3CCc4ccccc4C3)c2C2CCN(C(=O)OC(C)(C)C)CC2)cc1C	10.3µM*	.	.	.	?	.
O=C(CSc1ccc2c(c1)OCCO2)Nc1ccccc1	-20.1%	14.9	-2.3%	-2.0%	?	.
Cc1[nH]n2c(=O)cc(-c3ccc(Cl)cc3)nc2c1-c1ccccc1	0.651µM*	.	.	.	0.92µM*	.
CCCCCCCCNS(=O)(=O)CCNCc1ccco1	-9.6%	6.5	-2.4%	-1.1%	-20.3%	.
COc1ccccc1CNC(=O)c1csc(Cc2ccc(Cl)cc2)n1	?	-11.0	-13.3%	-16.2%	?	?
N/C(=N\OC(=O)c1ccccc1)C(C(=O)NOC(=O)c1ccccc1)C1CCCCC1 (stereo not given)	25.9µM*	?	?	?	18.4µM*	.
